Reference: PMC7862700, “An all-to-all approach to the identification of sequence-specific readers for epigenetic DNA modifications on cytosine”

Tests used:
Assay in all cases: DAPPL (digital affinity profiling via proximity ligation, sequencing); 10 mM Tris-HCl pH 7.5, 50 mM NaCl, 1 mM DTT, 4% glycerol, room temperature, 30 min; GST-TFs on glutathione beads, 16-mer random dsDNA library, 0.1% formaldehyde crosslink after washing; high values mean tight binding
FLI1 = target: T1, FLI1 (Homo sapiens, UniProt Q01543 1-452); conditions: protein: recombinant; tags: N-terminal GST; dsDNA, one strand shown
T1 sequence: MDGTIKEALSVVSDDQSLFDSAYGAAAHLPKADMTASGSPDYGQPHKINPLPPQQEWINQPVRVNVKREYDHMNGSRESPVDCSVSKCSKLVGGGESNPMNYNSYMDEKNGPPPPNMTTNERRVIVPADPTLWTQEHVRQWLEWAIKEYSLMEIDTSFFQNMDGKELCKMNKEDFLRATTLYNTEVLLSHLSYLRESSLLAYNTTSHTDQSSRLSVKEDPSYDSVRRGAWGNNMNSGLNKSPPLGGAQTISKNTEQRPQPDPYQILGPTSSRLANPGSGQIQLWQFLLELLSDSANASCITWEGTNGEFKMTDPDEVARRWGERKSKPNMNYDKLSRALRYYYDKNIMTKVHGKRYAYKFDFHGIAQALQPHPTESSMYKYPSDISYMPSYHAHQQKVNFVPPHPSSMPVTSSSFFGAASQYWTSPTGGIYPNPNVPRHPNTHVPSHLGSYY
Procedure, shortened: (§1)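 Pools of DNA-barcoded human transcription factors, expressed in yeast as GST fusions on glutathione beads and combined with a tag-only sample, were incubated with 200 nmole of a 16-mer random double-stranded DNA library. Incubation took 30 min at room temperature in Tris/NaCl/DTT/glycerol buffer and was followed by washing, 0.1% formaldehyde crosslinking, proximity ligation (BsaI/T4 ligase, 1 h, 37 °C), PCR amplification and sequencing on an Illumina NextSeq500. Binding signal is the ratio of a hexamer's read frequency for a factor to its frequency for the tag-only sample.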

ELK1 = target: T2, ELK1 (Homo sapiens, UniProt P19419 1-428); conditions: protein: recombinant; tags: N-terminal GST; dsDNA, one strand shown
T2 sequence: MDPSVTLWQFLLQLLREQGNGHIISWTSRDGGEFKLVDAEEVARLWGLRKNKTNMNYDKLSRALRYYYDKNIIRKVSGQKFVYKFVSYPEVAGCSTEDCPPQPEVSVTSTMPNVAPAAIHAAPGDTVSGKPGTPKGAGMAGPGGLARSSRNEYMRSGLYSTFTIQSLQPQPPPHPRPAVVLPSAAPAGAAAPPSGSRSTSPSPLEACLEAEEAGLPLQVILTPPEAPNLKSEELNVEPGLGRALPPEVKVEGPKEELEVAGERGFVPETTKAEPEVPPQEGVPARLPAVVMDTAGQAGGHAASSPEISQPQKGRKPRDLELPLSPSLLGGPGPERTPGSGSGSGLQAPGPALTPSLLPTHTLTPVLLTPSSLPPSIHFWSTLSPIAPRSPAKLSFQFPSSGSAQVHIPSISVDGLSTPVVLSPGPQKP
Procedure, shortened: as §1

GABPA = target: T3, GABPA (Homo sapiens, UniProt Q06546 1-454); conditions: protein: recombinant; tags: N-terminal GST; dsDNA, one strand shown
T3 sequence: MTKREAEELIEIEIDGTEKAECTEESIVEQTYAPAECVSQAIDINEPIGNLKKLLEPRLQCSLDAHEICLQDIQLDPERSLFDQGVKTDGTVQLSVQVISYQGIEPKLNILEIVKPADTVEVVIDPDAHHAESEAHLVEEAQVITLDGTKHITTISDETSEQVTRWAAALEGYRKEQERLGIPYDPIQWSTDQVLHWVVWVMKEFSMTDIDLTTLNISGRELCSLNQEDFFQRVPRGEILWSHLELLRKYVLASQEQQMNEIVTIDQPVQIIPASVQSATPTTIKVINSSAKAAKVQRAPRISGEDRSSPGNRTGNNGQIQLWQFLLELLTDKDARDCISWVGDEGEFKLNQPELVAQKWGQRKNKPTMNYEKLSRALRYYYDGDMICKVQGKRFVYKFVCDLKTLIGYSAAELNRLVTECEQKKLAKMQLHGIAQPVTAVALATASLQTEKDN
Procedure, shortened: as §1

ERG = target: T4, ERG (Homo sapiens, UniProt P11308 1-479); conditions: protein: recombinant; tags: N-terminal GST; dsDNA, one strand shown
T4 sequence: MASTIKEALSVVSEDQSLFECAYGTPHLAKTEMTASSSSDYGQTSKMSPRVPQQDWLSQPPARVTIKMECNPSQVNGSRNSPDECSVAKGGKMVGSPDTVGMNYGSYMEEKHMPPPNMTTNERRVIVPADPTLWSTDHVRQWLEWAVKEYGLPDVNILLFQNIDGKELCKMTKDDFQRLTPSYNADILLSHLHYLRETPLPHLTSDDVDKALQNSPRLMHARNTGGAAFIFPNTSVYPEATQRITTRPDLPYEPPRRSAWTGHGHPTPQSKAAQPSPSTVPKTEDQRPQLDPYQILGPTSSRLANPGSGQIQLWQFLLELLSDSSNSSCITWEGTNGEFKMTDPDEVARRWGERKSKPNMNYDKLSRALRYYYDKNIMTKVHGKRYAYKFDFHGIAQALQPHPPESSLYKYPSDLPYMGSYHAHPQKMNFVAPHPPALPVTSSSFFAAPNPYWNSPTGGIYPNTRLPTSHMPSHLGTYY
Procedure, shortened: as §1

ELF1 = ELF1 (Homo sapiens, UniProt P32519 1-619); conditions: protein: recombinant; tags: N-terminal GST; dsDNA, one strand shown
ELF1, sequence (P32519 whole entry): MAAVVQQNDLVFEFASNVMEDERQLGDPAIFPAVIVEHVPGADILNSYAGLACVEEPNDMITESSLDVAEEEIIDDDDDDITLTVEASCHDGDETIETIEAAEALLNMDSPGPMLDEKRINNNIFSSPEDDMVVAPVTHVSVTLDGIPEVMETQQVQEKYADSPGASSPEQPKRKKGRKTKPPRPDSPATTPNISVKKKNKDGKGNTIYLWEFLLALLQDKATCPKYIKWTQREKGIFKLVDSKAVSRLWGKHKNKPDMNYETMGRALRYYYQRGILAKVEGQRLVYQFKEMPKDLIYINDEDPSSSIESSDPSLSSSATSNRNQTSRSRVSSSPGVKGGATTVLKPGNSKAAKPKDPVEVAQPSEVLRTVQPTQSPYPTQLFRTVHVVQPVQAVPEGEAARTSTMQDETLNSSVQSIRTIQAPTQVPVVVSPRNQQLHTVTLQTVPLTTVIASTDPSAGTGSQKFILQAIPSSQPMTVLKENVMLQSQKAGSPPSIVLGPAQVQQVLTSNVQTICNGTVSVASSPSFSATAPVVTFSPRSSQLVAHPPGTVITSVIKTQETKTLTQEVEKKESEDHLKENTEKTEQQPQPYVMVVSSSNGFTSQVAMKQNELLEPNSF
Procedure, shortened: as §1

EHF = target: T5, EHF (Homo sapiens, UniProt Q9NZC4 1-300); conditions: protein: recombinant; tags: N-terminal GST; dsDNA, one strand shown
T5 sequence: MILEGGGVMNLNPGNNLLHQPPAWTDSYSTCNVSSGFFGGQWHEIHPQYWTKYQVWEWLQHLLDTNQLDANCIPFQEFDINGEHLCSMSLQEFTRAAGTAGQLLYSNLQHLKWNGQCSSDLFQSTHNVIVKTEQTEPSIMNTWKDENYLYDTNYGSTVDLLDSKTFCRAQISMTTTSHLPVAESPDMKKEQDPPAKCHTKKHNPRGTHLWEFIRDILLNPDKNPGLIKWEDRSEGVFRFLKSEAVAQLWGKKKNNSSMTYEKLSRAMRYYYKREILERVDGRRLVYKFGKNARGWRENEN
Procedure, shortened: as §1

SPI1 = SPI1 (Homo sapiens, UniProt P17947 1-270); conditions: protein: recombinant; tags: N-terminal GST; dsDNA, one strand shown
Procedure, shortened: as §1

SPIB = SPIB (Homo sapiens, UniProt Q01892 1-262); conditions: protein: recombinant; tags: N-terminal GST; dsDNA, one strand shown
SPIB, sequence (Q01892 whole entry): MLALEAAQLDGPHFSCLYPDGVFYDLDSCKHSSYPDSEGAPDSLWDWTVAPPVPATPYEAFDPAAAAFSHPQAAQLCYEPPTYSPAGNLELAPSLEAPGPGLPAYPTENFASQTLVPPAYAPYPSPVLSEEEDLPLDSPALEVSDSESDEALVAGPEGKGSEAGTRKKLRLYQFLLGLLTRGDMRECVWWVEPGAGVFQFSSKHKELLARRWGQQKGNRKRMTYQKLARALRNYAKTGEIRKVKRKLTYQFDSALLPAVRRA
Procedure, shortened: as §1

ELK3 = target: T6, ELK3 (Homo sapiens, UniProt P41970 1-407); conditions: protein: recombinant; tags: N-terminal GST; dsDNA, one strand shown
T6 sequence: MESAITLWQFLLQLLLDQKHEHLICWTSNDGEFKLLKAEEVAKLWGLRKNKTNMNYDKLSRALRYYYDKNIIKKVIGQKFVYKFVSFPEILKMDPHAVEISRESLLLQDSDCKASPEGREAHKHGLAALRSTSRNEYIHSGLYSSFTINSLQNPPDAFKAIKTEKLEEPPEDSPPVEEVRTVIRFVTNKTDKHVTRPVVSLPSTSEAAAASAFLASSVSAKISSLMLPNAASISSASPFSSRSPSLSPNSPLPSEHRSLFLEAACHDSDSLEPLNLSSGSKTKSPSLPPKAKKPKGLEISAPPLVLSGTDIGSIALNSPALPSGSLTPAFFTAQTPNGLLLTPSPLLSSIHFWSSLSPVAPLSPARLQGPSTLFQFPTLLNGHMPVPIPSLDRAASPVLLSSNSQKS
Procedure, shortened: as §1

FEV = target: T7, FEV (Homo sapiens, UniProt Q99581 1-238); conditions: protein: recombinant; tags: N-terminal GST; dsDNA, one strand shown
T7 sequence: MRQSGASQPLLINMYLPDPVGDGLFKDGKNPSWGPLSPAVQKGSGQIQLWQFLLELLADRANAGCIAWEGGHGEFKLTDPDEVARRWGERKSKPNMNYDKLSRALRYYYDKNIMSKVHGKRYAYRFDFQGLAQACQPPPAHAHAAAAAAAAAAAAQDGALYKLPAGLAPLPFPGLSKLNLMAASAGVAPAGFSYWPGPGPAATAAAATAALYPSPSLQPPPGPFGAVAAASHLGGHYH
Procedure, shortened: as §1

ETV5 = ETV5 (Homo sapiens, UniProt P41161 1-510); conditions: protein: recombinant; tags: N-terminal GST; dsDNA, one strand shown
ETV5, sequence (P41161 whole entry): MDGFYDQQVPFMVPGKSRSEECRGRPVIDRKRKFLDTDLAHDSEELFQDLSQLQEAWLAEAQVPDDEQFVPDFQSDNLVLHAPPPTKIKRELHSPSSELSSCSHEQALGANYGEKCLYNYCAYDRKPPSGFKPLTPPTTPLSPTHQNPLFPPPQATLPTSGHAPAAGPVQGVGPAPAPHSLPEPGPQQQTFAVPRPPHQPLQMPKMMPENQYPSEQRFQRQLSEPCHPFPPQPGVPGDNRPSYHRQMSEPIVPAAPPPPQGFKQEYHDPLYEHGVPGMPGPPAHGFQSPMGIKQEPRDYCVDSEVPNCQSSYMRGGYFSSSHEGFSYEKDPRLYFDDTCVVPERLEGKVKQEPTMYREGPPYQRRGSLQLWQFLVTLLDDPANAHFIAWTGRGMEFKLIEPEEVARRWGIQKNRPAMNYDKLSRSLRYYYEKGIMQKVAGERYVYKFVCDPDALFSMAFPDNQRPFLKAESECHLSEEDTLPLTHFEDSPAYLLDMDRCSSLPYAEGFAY
Procedure, shortened: as §1

HSF1 = HSF1 (Homo sapiens, UniProt Q00613 1-529); conditions: protein: recombinant; tags: N-terminal GST; chain copies: 3; dsDNA, one strand shown
HSF1, sequence (Q00613 whole entry): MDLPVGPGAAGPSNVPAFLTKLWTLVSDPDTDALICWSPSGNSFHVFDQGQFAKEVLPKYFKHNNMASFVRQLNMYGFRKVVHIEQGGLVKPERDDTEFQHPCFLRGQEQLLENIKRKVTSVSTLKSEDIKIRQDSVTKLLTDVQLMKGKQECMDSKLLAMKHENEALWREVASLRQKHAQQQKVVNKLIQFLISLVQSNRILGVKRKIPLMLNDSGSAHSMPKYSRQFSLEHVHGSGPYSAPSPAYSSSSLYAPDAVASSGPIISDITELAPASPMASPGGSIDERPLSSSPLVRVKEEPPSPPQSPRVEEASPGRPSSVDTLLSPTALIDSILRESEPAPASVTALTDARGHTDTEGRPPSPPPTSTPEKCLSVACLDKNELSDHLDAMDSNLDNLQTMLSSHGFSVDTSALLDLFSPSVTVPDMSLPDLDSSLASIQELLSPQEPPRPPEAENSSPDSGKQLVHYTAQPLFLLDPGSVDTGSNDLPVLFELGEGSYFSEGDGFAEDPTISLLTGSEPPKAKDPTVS
Procedure, shortened: as §1

SPIC = target: T8, SPIC (Homo sapiens, UniProt Q8N5J4 1-248); conditions: protein: recombinant; tags: N-terminal GST; dsDNA, one strand shown
T8 sequence: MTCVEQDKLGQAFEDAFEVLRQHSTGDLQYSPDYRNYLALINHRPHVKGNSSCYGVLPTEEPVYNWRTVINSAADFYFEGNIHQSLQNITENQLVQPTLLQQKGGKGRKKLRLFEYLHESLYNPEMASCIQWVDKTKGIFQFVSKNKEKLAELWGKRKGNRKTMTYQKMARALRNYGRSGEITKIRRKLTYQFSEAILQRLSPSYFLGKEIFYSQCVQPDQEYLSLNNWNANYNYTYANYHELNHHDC
Procedure, shortened: as §1

ELF4 = ELF4 (Homo sapiens, UniProt Q99607 1-663); conditions: protein: recombinant; tags: N-terminal GST; dsDNA, one strand shown
ELF4, sequence (Q99607 whole entry): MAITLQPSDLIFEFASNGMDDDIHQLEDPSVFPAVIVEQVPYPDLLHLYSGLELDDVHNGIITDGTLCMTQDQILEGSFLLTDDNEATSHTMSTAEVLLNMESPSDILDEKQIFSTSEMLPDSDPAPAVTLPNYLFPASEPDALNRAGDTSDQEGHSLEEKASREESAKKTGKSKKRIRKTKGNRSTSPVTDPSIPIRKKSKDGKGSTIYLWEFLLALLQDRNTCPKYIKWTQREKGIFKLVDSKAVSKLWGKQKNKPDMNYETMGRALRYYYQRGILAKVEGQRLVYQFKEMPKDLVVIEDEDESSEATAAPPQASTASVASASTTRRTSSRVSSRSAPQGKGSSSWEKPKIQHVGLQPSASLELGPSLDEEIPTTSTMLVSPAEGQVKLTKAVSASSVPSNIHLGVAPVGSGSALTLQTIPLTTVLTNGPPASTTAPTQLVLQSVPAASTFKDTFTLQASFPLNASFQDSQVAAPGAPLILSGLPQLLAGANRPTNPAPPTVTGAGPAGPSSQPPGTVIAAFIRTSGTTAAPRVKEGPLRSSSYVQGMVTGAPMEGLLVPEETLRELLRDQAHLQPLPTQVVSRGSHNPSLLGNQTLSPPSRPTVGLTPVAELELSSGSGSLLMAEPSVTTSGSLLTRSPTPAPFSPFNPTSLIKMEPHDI
Procedure, shortened: as §1

ELK4 = target: T9, ELK4 (Homo sapiens, UniProt P28324-2 1-405); conditions: protein: recombinant; tags: N-terminal GST; dsDNA, one strand shown
T9 sequence: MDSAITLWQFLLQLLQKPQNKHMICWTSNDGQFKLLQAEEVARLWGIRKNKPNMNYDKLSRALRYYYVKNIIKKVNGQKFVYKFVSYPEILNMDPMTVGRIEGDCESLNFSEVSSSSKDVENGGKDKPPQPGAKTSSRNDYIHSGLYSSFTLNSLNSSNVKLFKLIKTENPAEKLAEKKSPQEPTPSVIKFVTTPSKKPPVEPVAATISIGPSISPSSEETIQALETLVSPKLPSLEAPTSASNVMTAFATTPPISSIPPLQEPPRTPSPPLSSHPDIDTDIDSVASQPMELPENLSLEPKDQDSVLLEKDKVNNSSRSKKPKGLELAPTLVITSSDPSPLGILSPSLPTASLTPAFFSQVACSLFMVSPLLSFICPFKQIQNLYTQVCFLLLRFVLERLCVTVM
Procedure, shortened: as §1

ETV2 = target: T10, ETV2 (Homo sapiens, UniProt O00321 1-342); conditions: protein: recombinant; tags: N-terminal GST; dsDNA, one strand shown
T10 sequence: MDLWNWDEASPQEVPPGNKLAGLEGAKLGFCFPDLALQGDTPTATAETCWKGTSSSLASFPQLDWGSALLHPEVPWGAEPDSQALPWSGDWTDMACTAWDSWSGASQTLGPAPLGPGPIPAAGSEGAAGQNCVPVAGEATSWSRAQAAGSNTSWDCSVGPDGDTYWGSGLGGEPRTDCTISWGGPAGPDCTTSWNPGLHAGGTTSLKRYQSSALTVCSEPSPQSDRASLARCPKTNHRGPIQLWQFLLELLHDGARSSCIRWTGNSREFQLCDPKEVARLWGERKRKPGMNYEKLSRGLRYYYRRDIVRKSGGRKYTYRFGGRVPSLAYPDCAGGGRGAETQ
Procedure, shortened: as §1

ELF3 = target: T11, ELF3 (Homo sapiens, UniProt P78545 1-371); conditions: protein: recombinant; tags: N-terminal GST; dsDNA, one strand shown
T11 sequence: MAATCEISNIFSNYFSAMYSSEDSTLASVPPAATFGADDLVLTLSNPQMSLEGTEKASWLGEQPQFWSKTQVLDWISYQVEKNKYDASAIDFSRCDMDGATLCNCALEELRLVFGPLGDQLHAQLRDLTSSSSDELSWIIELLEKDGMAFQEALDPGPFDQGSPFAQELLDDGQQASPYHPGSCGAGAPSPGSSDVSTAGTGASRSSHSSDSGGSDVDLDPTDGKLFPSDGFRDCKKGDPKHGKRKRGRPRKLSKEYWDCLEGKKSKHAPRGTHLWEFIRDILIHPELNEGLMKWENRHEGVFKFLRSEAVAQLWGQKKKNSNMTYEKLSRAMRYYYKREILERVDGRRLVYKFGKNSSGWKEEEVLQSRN
Procedure, shortened: as §1

CRX = CRX (Homo sapiens, UniProt O43186 1-299); conditions: protein: recombinant; tags: N-terminal GST; dsDNA, one strand shown
CRX, sequence (O43186 whole entry): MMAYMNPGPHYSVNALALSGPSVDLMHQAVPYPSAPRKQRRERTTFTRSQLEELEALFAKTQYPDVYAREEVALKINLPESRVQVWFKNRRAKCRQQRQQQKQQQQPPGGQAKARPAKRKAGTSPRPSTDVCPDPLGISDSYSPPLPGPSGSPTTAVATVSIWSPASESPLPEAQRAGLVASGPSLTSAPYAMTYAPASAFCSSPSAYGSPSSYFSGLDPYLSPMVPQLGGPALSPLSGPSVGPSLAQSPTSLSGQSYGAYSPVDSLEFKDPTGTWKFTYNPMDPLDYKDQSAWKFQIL
Procedure, shortened: as §1

ETV1 = ETV1 (Homo sapiens, UniProt P50549 1-477); conditions: protein: recombinant; tags: N-terminal GST; dsDNA, one strand shown
ETV1, sequence (P50549 whole entry): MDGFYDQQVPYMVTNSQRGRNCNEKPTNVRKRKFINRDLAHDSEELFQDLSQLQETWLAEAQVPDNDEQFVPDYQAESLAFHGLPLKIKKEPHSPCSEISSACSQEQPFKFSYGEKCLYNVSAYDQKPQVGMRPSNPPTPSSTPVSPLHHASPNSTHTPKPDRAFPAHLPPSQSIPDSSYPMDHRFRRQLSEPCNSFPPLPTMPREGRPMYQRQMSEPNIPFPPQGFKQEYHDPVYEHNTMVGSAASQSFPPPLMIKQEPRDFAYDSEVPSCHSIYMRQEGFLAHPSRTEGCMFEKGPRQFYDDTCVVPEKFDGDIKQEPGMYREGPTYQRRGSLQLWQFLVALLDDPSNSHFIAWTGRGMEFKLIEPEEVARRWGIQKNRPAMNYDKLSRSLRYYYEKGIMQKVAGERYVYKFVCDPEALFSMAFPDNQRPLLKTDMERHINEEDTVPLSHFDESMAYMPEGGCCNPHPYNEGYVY
Procedure, shortened: as §1

Sequence: AAGAAT
- binding signal (FLI1): 1.13 fold enrichment (6-mer frequency, TF over GST control)
- binding signal (ELK1): 1.17 fold enrichment (6-mer frequency, TF over GST control)
- binding signal (GABPA): 1.13 fold enrichment (6-mer frequency, TF over GST control)
- binding signal (ERG): 1.15 fold enrichment (6-mer frequency, TF over GST control)
- binding signal (ELF1): 1.11 fold enrichment (6-mer frequency, TF over GST control)
- binding signal (EHF): 1.14 fold enrichment (6-mer frequency, TF over GST control)
- binding signal (SPI1): 1.18 fold enrichment (6-mer frequency, TF over GST control)
- binding signal (SPIB): 1.14 fold enrichment (6-mer frequency, TF over GST control)
- binding signal (ELK3): 1.1 fold enrichment (6-mer frequency, TF over GST control)
- binding signal (FEV): 1.09 fold enrichment (6-mer frequency, TF over GST control)
- binding signal (ETV5): 1.11 fold enrichment (6-mer frequency, TF over GST control)
- binding signal (HSF1): 1.83 fold enrichment (6-mer frequency, TF over GST control)
- binding signal (SPIC): 1.08 fold enrichment (6-mer frequency, TF over GST control)
- binding signal (ELF4): 1.24 fold enrichment (6-mer frequency, TF over GST control)
- binding signal (ELK4): 1.09 fold enrichment (6-mer frequency, TF over GST control)
- binding signal (ETV2): 1.12 fold enrichment (6-mer frequency, TF over GST control)
- binding signal (ELF3): 1.17 fold enrichment (6-mer frequency, TF over GST control)
- binding signal (CRX): 1.43 fold enrichment (6-mer frequency, TF over GST control)
- binding signal (ETV1): 1.15 fold enrichment (6-mer frequency, TF over GST control)
